High-throughput results deposited in PubChem by National Center for Advancing Translational Sciences (NCATS).
Pf growth 48h – P. falciparum growth inhibition at 48 hours (one generation) | P. falciparum luciferase growth in erythrocytes, 48 h | Potency, µM (series often up to 28.7 µM), most hits filed as inhibitors | 310,000 tested, 5.9% active
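A one-generation exposure of luciferase-tagged malaria parasites in RPMI 1640/Albumax erythrocyte culture, 37 C and 5% CO2. Inhibition is inferred from decreased luminescence after adding detection reagent.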
HCV inhibitor – inhibitors of hepatitis C virus infection. Huh7.5.1 HCVcc-Cre infection, luciferase reporter, 44 h. Potency, µM (doses to about 41.8 µM), actives largely listed as inhibitors. 340,000 tested, 3.4% active. AID 651820
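Compounds are dispensed onto cells plated 4 h earlier at 1,000 per well, with HCVcc-Cre virus (about 0.5 moi) added next. Following 44 h of culture, luminescent signal is measured for 15 sec after 15 min with substrate at room temperature.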
Pf growth 96h – P. falciparum growth inhibition at 96 hour, primary screen for plastid delayed-death inhibitors; P. falciparum luciferase reporter growth, 96 h; Potency, µM (highest dose often 28.7 µM), actives largely listed as inhibitors; 320,000 tested, 6.9% active
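Delayed-death screen, second-generation endpoint: infected erythrocytes, 2% hematocrit, 0.05% parasitemia final; 96 hours at 37 C, 5% CO2; luciferase detection reagent; luminescence decrease equals reduced growth.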
AMA1-RON2 inh – disrupts binding of P. falciparum AMA1 to RON2 | AlphaScreen AMA1-biotinylated RON2 peptide binding | Potency, µM (doses to about 58.2 µM), hits mostly inhibitors | 360,000 tested, 0.2% active; further: nearly all actives have a fitted effect of over 45% in size
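AMA1 (3D7) with his tag at 25 nM final met compounds first, then biotinylated RON2 peptide at 25 nM; detection used donor plus acceptor beads, 10 µg/mL apiece, read by AlphaScreen after 30 min at room temperature.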
NS1 function inh – inhibitors of influenza NS1 protein function | 270,000 tested, 0.4% active | Potency, µM (series often up to 46.1 µM); calls by dose curve; further: actives are rising curves; nearly all actives have a fitted effect of over 50% in size
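Read-out: OD600 growth recovery of NS1-expressing budding yeast. Cells grown overnight at 30C in -URA glucose medium, washed, resuspended and diluted 1:100 in 2% galactose assay medium, pH 6.0. Same strain lacking NS1 served as positive control.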
SARS PLpro yeast – inhibitors of SARS-CoV papain-like protease in yeast. S. cerevisiae expressing SARS-CoV PLpro, growth rescue. Potency, µM (top dose mostly 32.9 µM), most hits filed as activators. 330,000 tested, 0.19% active; calls by dose curve; further: nearly all actives have a fitted effect of over 55% in size
Of the large screens only hits and unclear results are named; the others gave an inactive call. Sampled rows, rich in hits. Any-hit rate of the full collection: about 12%. Unless noted, the call rests on the fitted dose curve; in most records, active means well fitted curve in the direction sought with a large enough effect; inconclusive means small, poorly fitted or top-dose-only effect, or another doubt; inactive means no such curve, though single readings can be large; an effect the other way counts as inactive or inconclusive.

CC(=O)OC1C(N2CCCCC2)c2c(ccc(/C=C/C(=O)N3CCCCC3)c2O)OC1(C)C (configuration not stated)	Pf growth 48h inconclusive
CCOC(=O)c1c(NC(=O)CSc2nnc(N)s2)sc(C)c1-c1ccc(C)cc1	Pf growth 48h inconclusive, HCV inhibitor 25.1µM, Pf growth 96h 10.4µM
CC(C(=O)NC(=O)NC1CCCCC1)N1CCN(c2ccccn2)CC1 (configuration not stated)	none
C/C=C/c1ccc(O)c(OC)c1	Pf growth 96h inconclusive (no result: NS1 function inh)
CCOc1cc(-c2cn(S(=O)(=O)c3cccc4nsnc34)nc2N)cc(OCC)c1OCC	HCV inhibitor inconclusive, Pf growth 96h inconclusive (no result: Pf growth 48h)
COc1ccc(-n2c(-c3ccc(Br)cc3)c[n+]3c2CCC3)cc1	Pf growth 48h 6.6µM, Pf growth 96h inconclusive (no result: NS1 function inh)
O=C(NCCC(=O)N1CCCCCCC1)c1ccc(Br)cc1	Pf growth 48h 13.1µM, Pf growth 96h 10.4µM (no result: NS1 function inh)
Cc1c(NC(=O)COc2cccc(Br)c2)c(=O)n(-c2ccccc2)n1C	none
CC1(C)Cc2cccc(OCC(O)CN3CCN(c4ccccn4)CC3)c2O1 (configuration not stated)	Pf growth 48h 11.7µM, Pf growth 96h inconclusive
CN(C)CCCNS(=O)(=O)c1ccc(N2CCC(c3ccc(Cl)cc3)=N2)cc1	Pf growth 48h 9.3µM, HCV inhibitor 4µM (no result: Pf growth 96h, AMA1-RON2 inh)
C=CCOC(=O)Nc1c(C(=O)OC)[nH]c2ccccc12	Pf growth 48h inconclusive, HCV inhibitor 10µM
Nc1nonc1-n1nnc(C(=O)N/N=C/c2cccc(F)c2)c1-c1ccccc1	Pf growth 48h 5.2µM, Pf growth 96h inconclusive
O=[N+]([O-])c1cnc(Nc2ccc(Cl)cn2)c([N+](=O)[O-])c1	HCV inhibitor 11µM
COc1ccc(N=C2S/C(=C\c3ccc(C)s3)C(=O)N2CC(C)C)cc1	Pf growth 48h inconclusive, Pf growth 96h inconclusive
O=C(COC(=O)c1ccc(S(=O)(=O)N2CCOCC2)cc1)NCc1ccco1	none (no result: Pf growth 48h, HCV inhibitor, Pf growth 96h, NS1 function inh, SARS PLpro yeast)
O=C([C@H]1O[C@@H](n2ccc(=O)[nH]c2=O)[C@H](O)[C@@H]1O)N1CCSC1	none (no result: Pf growth 48h, HCV inhibitor, Pf growth 96h, NS1 function inh, SARS PLpro yeast)
Cc1nc(SCc2ccccc2)c([N+](=O)[O-])[nH]1	Pf growth 48h inconclusive
CCOC(=O)c1c(CC(C)C)csc1NC(=O)COC(=O)C1=NNC(=O)CC1	HCV inhibitor inconclusive, Pf growth 96h inconclusive (no result: NS1 function inh)
CC(O)CN(C)CC/C=C1/c2ccccc2CSc2ccccc21 (configuration not stated)	Pf growth 48h inconclusive, HCV inhibitor inconclusive, Pf growth 96h inconclusive
Cc1nn2c(=O)cc(CSCC(=O)Nc3ccccc3Cl)nc2s1	Pf growth 96h 12µM
O=C(Nc1ccc(F)cc1)N(Cc1ccco1)Cc1cc2cc3c(cc2[nH]c1=O)OCO3	Pf growth 48h 10µM, Pf growth 96h inconclusive
CCOC(=O)c1cnn(CCOC(=O)Cc2cccs2)c1NC(=O)Cc1cccs1	Pf growth 96h 9.28µM
CC(C)OC(=O)Nc1ccc2c(c1)N(C(=O)CCN(C)C)c1ccccc1CC2	none
COc1ccc(-n2c(-c3ccc(Br)cc3)c[n+]3c2CCCCC3)cc1	Pf growth 48h 1µM, Pf growth 96h 0.59µM (no result: NS1 function inh)
CC1(C)CC(=O)C2=C(C1)Nc1[nH]c(=S)[nH]c(=O)c1C2c1ccccc1 (configuration not stated)	none
Nc1cc2c(cc1N)-c1ccccc1C2	HCV inhibitor inconclusive (no result: Pf growth 48h, Pf growth 96h, NS1 function inh, SARS PLpro yeast)
O=C(N/N=C/c1c(O)n(Cc2ccccc2)c(=O)c2ccccc12)c1cccnc1	Pf growth 48h inconclusive, Pf growth 96h 15µM, SARS PLpro yeast inconclusive (no result: NS1 function inh)
COC(=O)c1ccccc1S(=O)(=O)N(Cc1cc2cc3c(cc2[nH]c1=O)OCO3)C1CCCCC1	Pf growth 48h 8.3µM (no result: AMA1-RON2 inh)
COc1ccc(N=C2S/C(=C\c3cccs3)C(=O)N2CC(C)C)cc1	Pf growth 48h inconclusive, Pf growth 96h 3.7µM
CCOC(=O)c1c(-c2ccc(OC)cc2)csc1NC(=O)CSc1ncnc2sccc12	Pf growth 48h inconclusive, HCV inhibitor inconclusive, Pf growth 96h 5.22µM
COc1cccc(=O)c2c(C)n(-c3cc(C)cc(C)c3)c(C)c12	Pf growth 48h 3.29µM, Pf growth 96h 2.62µM
Nc1nn(-c2ccccc2Cl)cc1-c1nn[nH]n1	HCV inhibitor inconclusive
O=C(CN(c1ccc(F)cc1)S(=O)(=O)c1ccc2c(c1)OCCO2)NCc1ccccc1	Pf growth 96h inconclusive (no result: Pf growth 48h)
O=C(c1cccs1)N1CCN(c2ncc(Br)cn2)CC1	none
O=C(CSc1nc2ccccc2c(=O)[nH]1)N1CCN(S(=O)(=O)c2ccccc2)CC1	Pf growth 96h inconclusive
CC(C)NC(=O)c1ccc2c(=O)n(C3CCCC3)c(=S)[nH]c2c1	none
Cc1ccccc1NC(=O)CSc1nn2c(=O)c(C)nnc2s1	Pf growth 48h inconclusive, Pf growth 96h inconclusive (no result: NS1 function inh)
O=C1CSC(c2ccccn2)N1c1ccc(C(F)(F)F)cc1 (configuration not stated)	Pf growth 48h 2.94µM, Pf growth 96h inconclusive
C[C@@]12CC[C@@H]3[C@H](CCC4=CC(=O)CC[C@]43C)[C@@H]1CC[C@@H]2C(=O)COS(=O)(=O)c1ccc(Br)cc1	none (no result: Pf growth 48h, HCV inhibitor, Pf growth 96h, AMA1-RON2 inh, SARS PLpro yeast)
Cc1cc(C)c[n+](-c2[nH]c(=O)sc2/C=N/N=C(\[O-])c2cccnc2)c1	none
O=CN1CCCN(Cc2nc(-c3cccc(Cl)c3)no2)CC1	none
CCCCN(CCCC)CC(O)COc1ccccc1Br (configuration not stated)	Pf growth 48h 4.1µM, HCV inhibitor inconclusive
CCN(CC)S(=O)(=O)c1ccc(OC)c(NC(=O)c2ccc(N3CCCC3=O)cc2)c1	Pf growth 48h inconclusive, Pf growth 96h 9.28µM (no result: NS1 function inh)
Nc1nonc1C(=O)NCCNCc1cc(Br)ccc1OCc1ccccc1F	Pf growth 48h 3.3µM, HCV inhibitor 10µM, Pf growth 96h inconclusive
Cc1cccc(Nc2nc(OCC#N)nc(N(C)C)n2)c1	Pf growth 96h 11.7µM
COC(=O)c1cc(NS(=O)(=O)c2ccc(C)c3ccccc23)ccc1N1CCOCC1	HCV inhibitor 22µM
CC1C(=O)N2CCCc3cc(NC(=O)c4ccccc4Br)cc1c32 (configuration not stated)	Pf growth 48h inconclusive, HCV inhibitor inconclusive (no result: NS1 function inh)
COCCCN(C(=O)c1ccccc1F)c1nc(-c2ccc(OC)cc2)cs1	Pf growth 48h inconclusive, HCV inhibitor 10µM
CC(=O)c1ccc(OCC(=O)Nc2cccc(S(=O)(=O)N3CCCC3)c2)cc1	Pf growth 48h inconclusive, HCV inhibitor inconclusive, Pf growth 96h 4.1µM (no result: NS1 function inh)
CC1(C)CC(C(CC(=O)N2CCCC2)Cc2ccccc2)CCO1 (configuration not stated)	Pf growth 96h inconclusive
C[N+](C)(C)CCCN(Cc1ccc2c(c1)OCO2)C(=O)NC1CCCCC1	Pf growth 48h inconclusive, HCV inhibitor 3.2µM, Pf growth 96h inconclusive
CC[n+]1cccc(-c2nc3ccccc3s2)c1	Pf growth 96h inconclusive (no result: NS1 function inh)
CCOc1cc(N2CCOCC2)c(OCC)cc1NC(=O)COC(=O)c1ccccc1C	Pf growth 48h inconclusive, Pf growth 96h inconclusive
CCOC(=O)c1c(NC(=O)CN2CCCCC2)sc(CN(C)C)c1-c1ccccc1	HCV inhibitor 22.4µM
COC(=O)Nc1ccc2c(c1)N(C(=O)CCN(C)C)c1ccccc1CC2	Pf growth 96h 7.4µM
CCOc1ccc(/C=N/NC(=O)c2nnn(-c3nonc3N)c2-c2ccc(OCC)cc2)cc1	HCV inhibitor inconclusive
